Experimental data published in ChEMBL document CHEMBL3988442, “University of Dundee, Small-Polar-MMV Screening Library” (2021).

How the values were obtained:
[1] = molecular target: T1, Aspartate--tRNA(Asp/Asn) ligase (Mycobacterium tuberculosis (strain ATCC 25618 / H37Rv)) (UniProt P9WFW3); test: Assay for Asp RNA synthetase-1 from Mycobacterium tuberculosis; assay type: functional; parameters: scale not given: direction of the effect not stated beside the values; conditions: 30 µM; further: in the data most compounds retested in dose-response had high values
T1 sequence (whole entry): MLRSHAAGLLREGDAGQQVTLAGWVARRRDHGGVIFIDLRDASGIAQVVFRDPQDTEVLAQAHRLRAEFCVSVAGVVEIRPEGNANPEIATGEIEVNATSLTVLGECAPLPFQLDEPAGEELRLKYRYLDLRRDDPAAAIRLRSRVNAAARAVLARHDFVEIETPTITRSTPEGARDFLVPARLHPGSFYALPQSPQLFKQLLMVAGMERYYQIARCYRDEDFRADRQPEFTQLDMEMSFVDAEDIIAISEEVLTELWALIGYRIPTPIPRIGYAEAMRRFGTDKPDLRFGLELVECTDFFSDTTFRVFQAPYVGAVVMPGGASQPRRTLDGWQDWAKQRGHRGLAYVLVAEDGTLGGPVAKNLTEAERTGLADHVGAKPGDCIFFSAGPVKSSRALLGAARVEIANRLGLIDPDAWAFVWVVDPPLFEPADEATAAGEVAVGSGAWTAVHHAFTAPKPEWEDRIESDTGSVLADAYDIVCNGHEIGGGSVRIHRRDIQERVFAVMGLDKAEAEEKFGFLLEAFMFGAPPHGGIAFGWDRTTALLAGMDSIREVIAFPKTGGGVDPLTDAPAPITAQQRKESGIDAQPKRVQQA

[2] = molecular target: Shiga toxin 2 (Escherichia coli O157:H7) (UniProt P09385+P09386); test: E. coli 0.157:H7 Shiga Toxin SOP - stx2 screening assay; assay type: functional; parameters: scale not given: direction of the effect not stated beside the values; conditions: 30 µM

Row | Structure (SMILES) | Percent Effect [1] [%] | Percent Effect [2] [%]
1 | Cc1cc(N2CCCC2c2cnccn2)ncn1 (centres undefined) | 0.908 | 9.94
2 | Cc1cccc2cc(CNCCCN3CCOCC3)c(=O)[nH]c12 | 0.253 | -27.9
3 | CC(Oc1ccccc1C(F)(F)F)C(=O)NS(=O)(=O)C(C)C (centres undefined) | -4.49 | 4.69
4 | CCOc1ncccc1C(=O)N1CCCC1c1c(C)nn(C)c1OC (centres undefined) | -0.602 | -8.49
5 | C=C(C)C(=O)N1CCC(C(=O)c2cc(C)cnc2N)CC1 | -5.78 | -12
6 | CCN1CCCn2c(nc(CNC(=O)c3ccsc3)cc2=O)C1 | 7.56 | 11.3
7 | COCC(=O)N(C)Cc1cccc(Cl)c1 | -0.779 | -8.03
8 | Cc1nc(C)n(C2CCCN(C(=O)Cc3cccnc3)C2)n1 (centres undefined) | -4.24 | 1.27
9 | CCOc1cccc(NS(=O)(=O)c2cc(C)c(C(=O)O)s2)c1 | 1.62 | -10.3
10 | Cc1cnn(C2CCCN(C(=O)CCc3nccs3)C2)c1 (centres undefined) | -2.71 | 20
11 | CC(C)Cc1noc(CN2CCOCC2)n1 | -2.59 | 29.5
12 | O=C(c1ccncc1)N1CCC(c2nc(O)cc(-c3ccncc3)n2)C1 (centres undefined) | -0.574 | 1.62
13 | CNc1cc(C)nc(C2CN(Cc3cc[nH]n3)CCO2)c1 (centres undefined) | -0.432 | 13.3
14 | CC(=O)N(C)CC(=O)Nc1cccc(N2CCN(CC3CC3)CC2)c1 | 7.12 | -14.8
15 | Cc1ccc(CC(=O)N2CCCC(c3cc(C)[nH]n3)C2)cn1 (centres undefined) | -0.962 | -18.6
16 | CN1CC(=O)N(c2ccccc2)CC12CCN(Cc1cccnc1)C2 (centres undefined) | -5.22 | -7.54
17 | O=C(c1cccs1)N1C[C@H]2CC[C@@]3(N=C(c4ccccc4)NC3=O)[C@H]2C1 | -3.42 | -42.8
